In the supplement of paper PMC11732987, “Enantioselective OTUD7B fragment discovery through chemoproteomics screening and high-throughput optimisation” (Communications Chemistry, 2025):

Legend:
Assay in all cases: log2 ratio of Biotin-Ahx-Ub-VS probe labelling (fragment/DMSO); higher = less target engagement (more negative = stronger competition), active = hit call of the paper (q ≤ 0.05, log2 ratio ≤ -1)
Settings in all cases: compound concentration: 200 uM; treatment time: 3 h
USP19 = target: T1, USP19 (UniProt O94966)
T1 sequence (whole entry): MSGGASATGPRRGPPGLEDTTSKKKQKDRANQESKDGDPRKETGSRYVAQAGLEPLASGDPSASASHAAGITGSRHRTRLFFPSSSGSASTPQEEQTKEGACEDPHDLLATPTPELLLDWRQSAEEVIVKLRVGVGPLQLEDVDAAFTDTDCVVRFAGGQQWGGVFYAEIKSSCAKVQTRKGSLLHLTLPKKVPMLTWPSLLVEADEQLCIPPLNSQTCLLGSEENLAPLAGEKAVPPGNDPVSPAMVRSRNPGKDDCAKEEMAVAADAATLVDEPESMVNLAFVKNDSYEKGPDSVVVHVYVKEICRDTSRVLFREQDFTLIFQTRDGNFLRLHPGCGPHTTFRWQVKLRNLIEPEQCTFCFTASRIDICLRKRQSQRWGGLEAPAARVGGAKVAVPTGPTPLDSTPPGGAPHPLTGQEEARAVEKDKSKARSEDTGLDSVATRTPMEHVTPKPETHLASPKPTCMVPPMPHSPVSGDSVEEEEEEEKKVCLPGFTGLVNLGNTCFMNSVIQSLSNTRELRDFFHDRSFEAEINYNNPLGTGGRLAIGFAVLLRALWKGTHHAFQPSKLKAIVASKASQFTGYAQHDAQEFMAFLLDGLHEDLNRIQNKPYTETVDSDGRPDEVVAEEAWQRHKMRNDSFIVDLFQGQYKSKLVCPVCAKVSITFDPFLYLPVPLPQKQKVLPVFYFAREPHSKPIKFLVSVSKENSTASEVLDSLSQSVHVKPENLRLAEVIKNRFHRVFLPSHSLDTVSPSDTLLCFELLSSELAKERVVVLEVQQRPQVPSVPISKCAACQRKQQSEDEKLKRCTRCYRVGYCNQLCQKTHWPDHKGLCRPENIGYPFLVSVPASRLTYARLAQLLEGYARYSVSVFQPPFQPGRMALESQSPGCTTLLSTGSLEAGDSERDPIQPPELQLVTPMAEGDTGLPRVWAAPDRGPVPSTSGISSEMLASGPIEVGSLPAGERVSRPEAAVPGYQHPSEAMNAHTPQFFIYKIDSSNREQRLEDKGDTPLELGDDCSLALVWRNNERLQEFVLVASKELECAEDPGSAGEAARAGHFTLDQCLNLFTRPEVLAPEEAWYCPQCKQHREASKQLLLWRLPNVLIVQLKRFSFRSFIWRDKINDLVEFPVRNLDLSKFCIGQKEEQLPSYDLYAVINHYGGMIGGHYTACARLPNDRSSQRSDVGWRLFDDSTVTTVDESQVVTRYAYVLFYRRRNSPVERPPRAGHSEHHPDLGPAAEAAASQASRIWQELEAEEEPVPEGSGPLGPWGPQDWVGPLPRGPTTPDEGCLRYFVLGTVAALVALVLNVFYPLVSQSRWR
How it was run: (§1)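 Labelled DUBs from HEK293T lysate were NeutrAvidin-enriched, digested with LysC and trypsin, and run by diaPASEF LC-MS/MS. Before that, each 495 µg sample in Tris/CHAPS/IGEPAL buffer with protease inhibitors was treated in triplicate with fragment at 200 µM or vehicle for 3 h, then with Biotin-Ahx-Ub-VS at 0.5 µM final for 1 h. Values are average log2 ratios of fragment over vehicle by unpaired t-test, based on global-median-normalised Spectronaut label-free quantities from proteins with ≥2 unique peptides.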

USP22 = target: T2, USP22 (UniProt Q9UPT9)
T2 sequence (whole entry): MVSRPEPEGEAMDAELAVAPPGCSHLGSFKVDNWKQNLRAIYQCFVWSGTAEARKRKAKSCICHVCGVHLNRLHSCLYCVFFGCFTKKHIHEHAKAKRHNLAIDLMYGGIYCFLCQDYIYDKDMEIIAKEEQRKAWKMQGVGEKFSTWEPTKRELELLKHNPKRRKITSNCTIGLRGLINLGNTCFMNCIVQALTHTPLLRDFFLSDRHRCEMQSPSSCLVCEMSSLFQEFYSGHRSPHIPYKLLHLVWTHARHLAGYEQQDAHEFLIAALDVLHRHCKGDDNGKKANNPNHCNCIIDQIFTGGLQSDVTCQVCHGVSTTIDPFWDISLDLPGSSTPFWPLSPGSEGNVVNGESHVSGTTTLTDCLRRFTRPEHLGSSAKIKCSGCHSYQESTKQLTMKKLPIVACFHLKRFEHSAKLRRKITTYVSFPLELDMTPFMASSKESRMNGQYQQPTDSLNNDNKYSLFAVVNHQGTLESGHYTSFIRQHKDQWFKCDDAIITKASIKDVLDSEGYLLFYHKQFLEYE
How it was run: as §1

USP24 = USP24 (UniProt Q9UPU5)
Sequence of USP24 (Q9UPU5 whole entry): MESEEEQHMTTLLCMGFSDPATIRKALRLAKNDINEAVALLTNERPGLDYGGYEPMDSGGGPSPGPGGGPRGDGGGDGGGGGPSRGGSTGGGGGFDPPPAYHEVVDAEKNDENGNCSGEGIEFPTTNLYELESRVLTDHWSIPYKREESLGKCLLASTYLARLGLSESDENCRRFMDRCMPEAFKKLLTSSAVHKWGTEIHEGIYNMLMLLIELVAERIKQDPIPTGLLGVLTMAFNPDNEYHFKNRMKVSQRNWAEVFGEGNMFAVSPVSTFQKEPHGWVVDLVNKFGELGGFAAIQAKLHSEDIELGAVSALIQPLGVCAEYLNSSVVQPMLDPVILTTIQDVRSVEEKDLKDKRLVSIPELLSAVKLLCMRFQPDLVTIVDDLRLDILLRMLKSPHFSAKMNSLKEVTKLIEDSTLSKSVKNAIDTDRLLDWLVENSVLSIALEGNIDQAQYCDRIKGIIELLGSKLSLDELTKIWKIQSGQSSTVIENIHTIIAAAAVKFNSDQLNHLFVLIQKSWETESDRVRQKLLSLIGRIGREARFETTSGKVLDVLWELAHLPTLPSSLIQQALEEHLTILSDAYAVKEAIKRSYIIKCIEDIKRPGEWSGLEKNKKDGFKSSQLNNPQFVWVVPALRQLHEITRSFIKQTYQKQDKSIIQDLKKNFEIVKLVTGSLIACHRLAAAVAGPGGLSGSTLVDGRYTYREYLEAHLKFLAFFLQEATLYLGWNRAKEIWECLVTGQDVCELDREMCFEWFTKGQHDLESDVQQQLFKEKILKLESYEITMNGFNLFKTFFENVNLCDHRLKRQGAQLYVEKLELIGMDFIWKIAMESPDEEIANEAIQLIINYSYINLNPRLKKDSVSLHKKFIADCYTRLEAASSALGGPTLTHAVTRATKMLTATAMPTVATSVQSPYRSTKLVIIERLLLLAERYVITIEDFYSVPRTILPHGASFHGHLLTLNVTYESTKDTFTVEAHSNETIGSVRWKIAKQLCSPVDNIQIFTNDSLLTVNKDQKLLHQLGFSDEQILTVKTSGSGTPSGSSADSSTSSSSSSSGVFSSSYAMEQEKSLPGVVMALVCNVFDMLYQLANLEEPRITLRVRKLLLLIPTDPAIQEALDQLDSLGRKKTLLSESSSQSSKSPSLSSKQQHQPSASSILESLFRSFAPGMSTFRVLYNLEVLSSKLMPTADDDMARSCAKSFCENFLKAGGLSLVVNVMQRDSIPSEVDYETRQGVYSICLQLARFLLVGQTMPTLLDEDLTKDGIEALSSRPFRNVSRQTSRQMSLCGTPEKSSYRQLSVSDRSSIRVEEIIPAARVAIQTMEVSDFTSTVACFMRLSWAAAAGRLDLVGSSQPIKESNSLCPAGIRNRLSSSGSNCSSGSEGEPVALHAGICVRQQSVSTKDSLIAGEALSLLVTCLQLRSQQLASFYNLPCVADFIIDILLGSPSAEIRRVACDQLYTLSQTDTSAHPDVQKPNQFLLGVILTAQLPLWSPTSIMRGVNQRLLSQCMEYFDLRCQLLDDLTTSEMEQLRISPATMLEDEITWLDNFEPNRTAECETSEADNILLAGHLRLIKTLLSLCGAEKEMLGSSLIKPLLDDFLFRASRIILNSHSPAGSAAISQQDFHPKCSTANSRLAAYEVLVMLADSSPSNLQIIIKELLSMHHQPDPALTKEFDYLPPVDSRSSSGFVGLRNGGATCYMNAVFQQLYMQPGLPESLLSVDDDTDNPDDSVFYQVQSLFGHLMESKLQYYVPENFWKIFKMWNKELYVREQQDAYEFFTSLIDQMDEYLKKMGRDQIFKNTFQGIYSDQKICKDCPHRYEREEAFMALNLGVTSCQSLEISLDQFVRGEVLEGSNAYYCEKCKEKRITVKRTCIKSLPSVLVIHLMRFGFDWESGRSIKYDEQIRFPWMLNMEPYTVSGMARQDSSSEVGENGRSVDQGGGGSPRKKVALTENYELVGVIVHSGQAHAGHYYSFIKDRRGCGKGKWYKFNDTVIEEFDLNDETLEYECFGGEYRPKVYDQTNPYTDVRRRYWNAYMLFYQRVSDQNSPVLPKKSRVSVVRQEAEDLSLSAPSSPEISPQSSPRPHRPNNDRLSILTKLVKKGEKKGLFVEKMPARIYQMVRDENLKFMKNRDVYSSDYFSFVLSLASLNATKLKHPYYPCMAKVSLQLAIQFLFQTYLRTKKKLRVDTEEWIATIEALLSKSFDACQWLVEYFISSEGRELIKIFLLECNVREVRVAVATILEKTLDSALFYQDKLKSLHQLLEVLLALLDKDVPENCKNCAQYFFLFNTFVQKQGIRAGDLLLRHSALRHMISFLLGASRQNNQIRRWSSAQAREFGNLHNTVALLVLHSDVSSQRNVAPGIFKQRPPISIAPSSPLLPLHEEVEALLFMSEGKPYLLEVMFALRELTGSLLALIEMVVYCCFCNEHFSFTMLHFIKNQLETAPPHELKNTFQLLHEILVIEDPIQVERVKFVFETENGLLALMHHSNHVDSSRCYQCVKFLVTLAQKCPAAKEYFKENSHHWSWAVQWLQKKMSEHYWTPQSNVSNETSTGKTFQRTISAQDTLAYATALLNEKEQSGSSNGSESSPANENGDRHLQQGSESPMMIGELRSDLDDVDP
How it was run: as §1

USP25 = target: T3, USP25 (UniProt Q9UHP3)
T3 sequence (whole entry): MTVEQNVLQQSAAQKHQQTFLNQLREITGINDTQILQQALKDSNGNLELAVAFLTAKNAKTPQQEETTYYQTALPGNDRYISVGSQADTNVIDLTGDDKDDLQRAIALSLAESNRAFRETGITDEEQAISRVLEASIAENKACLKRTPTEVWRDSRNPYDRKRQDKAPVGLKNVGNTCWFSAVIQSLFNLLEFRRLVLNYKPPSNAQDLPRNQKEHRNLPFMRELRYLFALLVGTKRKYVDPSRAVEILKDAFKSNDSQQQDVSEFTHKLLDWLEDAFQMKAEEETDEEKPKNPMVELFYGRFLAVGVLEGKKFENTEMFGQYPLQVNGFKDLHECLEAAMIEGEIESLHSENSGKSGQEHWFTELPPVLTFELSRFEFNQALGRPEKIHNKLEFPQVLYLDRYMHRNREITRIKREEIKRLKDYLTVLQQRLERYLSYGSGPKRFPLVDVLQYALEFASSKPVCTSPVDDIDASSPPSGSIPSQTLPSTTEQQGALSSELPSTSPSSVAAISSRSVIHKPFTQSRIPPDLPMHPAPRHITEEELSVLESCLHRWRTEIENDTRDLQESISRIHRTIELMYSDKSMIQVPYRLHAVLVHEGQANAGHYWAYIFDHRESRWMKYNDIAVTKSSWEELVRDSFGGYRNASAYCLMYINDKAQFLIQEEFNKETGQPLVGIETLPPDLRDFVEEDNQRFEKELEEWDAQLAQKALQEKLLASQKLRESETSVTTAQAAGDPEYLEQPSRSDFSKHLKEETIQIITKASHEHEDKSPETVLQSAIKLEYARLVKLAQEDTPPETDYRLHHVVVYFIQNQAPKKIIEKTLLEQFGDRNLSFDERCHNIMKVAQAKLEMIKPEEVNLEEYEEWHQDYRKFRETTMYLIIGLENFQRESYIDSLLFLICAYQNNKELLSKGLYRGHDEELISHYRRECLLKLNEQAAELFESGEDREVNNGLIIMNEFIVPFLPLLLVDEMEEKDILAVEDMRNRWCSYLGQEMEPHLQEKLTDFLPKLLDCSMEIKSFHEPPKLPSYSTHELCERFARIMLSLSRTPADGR
How it was run: as §1

USP28 = target: T4, USP28 (UniProt Q96RU2)
T4 sequence (whole entry): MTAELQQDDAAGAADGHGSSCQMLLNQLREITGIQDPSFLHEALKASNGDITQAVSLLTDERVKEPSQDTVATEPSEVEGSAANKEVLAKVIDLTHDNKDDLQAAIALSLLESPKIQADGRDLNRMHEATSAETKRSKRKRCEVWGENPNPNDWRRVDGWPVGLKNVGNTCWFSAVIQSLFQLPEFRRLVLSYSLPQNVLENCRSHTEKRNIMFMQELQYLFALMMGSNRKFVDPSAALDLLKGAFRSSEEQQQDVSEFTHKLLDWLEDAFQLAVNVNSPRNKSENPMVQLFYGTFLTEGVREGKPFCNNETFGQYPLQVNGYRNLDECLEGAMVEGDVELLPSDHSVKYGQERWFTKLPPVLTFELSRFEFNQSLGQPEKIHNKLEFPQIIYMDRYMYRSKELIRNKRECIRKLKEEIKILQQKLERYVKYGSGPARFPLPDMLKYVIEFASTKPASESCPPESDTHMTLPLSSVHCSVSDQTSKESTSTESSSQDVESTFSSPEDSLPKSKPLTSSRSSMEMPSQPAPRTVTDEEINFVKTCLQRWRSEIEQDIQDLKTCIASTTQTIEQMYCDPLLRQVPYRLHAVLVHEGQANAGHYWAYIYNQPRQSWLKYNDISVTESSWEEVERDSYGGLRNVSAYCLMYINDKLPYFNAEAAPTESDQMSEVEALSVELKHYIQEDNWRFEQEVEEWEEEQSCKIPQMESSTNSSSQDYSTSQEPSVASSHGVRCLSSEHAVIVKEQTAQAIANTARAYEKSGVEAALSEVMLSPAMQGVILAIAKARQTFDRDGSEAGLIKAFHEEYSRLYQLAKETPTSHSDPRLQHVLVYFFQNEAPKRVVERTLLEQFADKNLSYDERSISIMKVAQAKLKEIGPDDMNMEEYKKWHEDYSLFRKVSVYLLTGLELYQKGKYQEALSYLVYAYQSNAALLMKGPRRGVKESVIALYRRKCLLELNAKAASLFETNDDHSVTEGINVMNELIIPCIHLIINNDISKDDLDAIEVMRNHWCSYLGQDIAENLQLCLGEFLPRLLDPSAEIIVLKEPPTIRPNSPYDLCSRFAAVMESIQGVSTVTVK
How it was run: as §1

Measured: log2 ratio of Biotin-Ahx-Ub-VS probe labelling

Cc1ccc(CC(CO)CNC(=O)CCl)cc1 (stereo not given)
inactive: USP19 -0.487 | USP22 -0.0764 | USP24 -0.554 | USP25 -0.531 | USP28 -0.597
